Assay [1] addresses Glucocorticoid receptor (Homo sapiens) (UniProt P04150). The assay can be described thus: ATG_GR_TRANS: Attagene TRANS-FACTORIAL HepG2 Assay for human Glucocorticoid Receptor (GR) (AID 2282978; active means hit-call score of the fitted dose curve at least 0.9, where 1 is the maximum;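 further: activators score as hits since higher reporter transcript over DMSO is fitted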). As to conditions: HepG2 Attagene TRANS GR reporter, mRNA transcription. The method in brief:
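Multiplexed TRANS reporter system, HepG2; 24 h exposure; RNA → oligo(dT) RT → reporter-specific PCR → 6-FAM primer extension → HpaI cut → CE fluorescence. Gain-of-signal vs DMSO.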

Assay [2] concerns the target Oxysterols receptor LXR-beta (Homo sapiens) (UniProt P55055). Nature of the assay: ATG_LXRb_TRANS: Attagene TRANS-FACTORIAL HepG2 Assay for human Liver X Receptor beta (LXRb) (AID 2282981; active means hit-call score of the fitted dose curve at least 0.9, where 1 is the maximum). As to conditions: HepG2 Attagene TRANS GAL4-LXRb reporter, mRNA. The method in brief: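 Liver-derived HepG2 cells transfected with Gal4-responsive reporters were dosed for 24 h. Activation was scored as rise in reporter mRNA, by RT-PCR and capillary electrophoresis, above DMSO baseline.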

For assay [3], the target named is Transcriptional activator Myb (Homo sapiens) (UniProt P10242). Nature of the assay: ATG_Myb_CIS: Attagene CIS-FACTORIAL HepG2 Assay for human Myeloblastosis (Myb) Proto-Oncogene Transcription Factor (AID 2282986). Conditions: HepG2 Attagene CIS-FACTORIAL Myb reporter transcription; actives raise or lower the signal. In outline:
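Endogenous transcription factor activity at a Myb-responsive cis element is reported in human liver HepG2 cells after 24 h chemical treatment. Reporter mRNA is detected by RT-PCR and capillary electrophoresis fluorescence, with DMSO as baseline.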

For assay [4], the target named is Nuclear respiratory factor 1 (Homo sapiens) (UniProt Q16656). The assay can be described thus: ATG_NRF1_CIS: Attagene CIS-FACTORIAL HepG2 Assay for human Nuclear Respiratory Factor 1 (NRF1) Orphan Gene (AID 2282987). Conditions: HepG2 NRF1 cis-element reporter, Attagene multiplex; actives raise or lower the signal. In outline:
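Human hepatoma HepG2 cells carrying transfected promoter-regulated reporter units were incubated with test chemicals for 24 h. Reporter transcripts were measured by RT-PCR plus capillary electrophoresis, and endpoints derived by bidirectional fitting with DMSO as baseline.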

Assay [5] can be described thus: ATG_NFI_CIS: Attagene CIS-FACTORIAL HepG2 Assay for human Nuclear Factor I (NFI) (AID 2282989). As to conditions: HepG2 cis-regulatory reporter, NFI response element transcription; actives raise or lower the signal. The method in brief:
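HepG2 cells transiently transfected with cis-element-driven multiplexed reporter transcription units, dosed for 24 h. Reporter mRNA quantified by RT-PCR, fluorescent labelling, HpaI digestion and capillary electrophoresis; bidirectional fit versus DMSO baseline.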

The target in assay [6] is Myc proto-oncogene protein (Homo sapiens) (UniProt P01106). The assay can be described thus: ATG_Myc_CIS: Attagene CIS-FACTORIAL HepG2 Assay for human Myelocytomatosis (Myc) Proto-Oncogene Transcription Factor (AID 2282990). Conditions: HepG2, Attagene cis-reporter transcription factor activity; actives raise or lower the signal. In outline: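 HepG2 cells transiently transfected with multiple cis-promoter-driven reporter transcription units, so endogenous TF activity is read. After 24 h compound exposure, reporter mRNA was quantified by RT-PCR, 6-FAM labelling, HpaI digestion and capillary electrophoresis; bidirectional fit versus DMSO.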

Assay [7] in a line: ATG_NF_kB_CIS: Attagene CIS-FACTORIAL HepG2 Assay for human Nuclear Factor Kappa B (NF-kB) (AID 2282991). Conditions: HepG2 Attagene cis-factorial NF-kB reporter mRNA; actives raise or lower the signal. The method in brief: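 Multiplexed cis-reporter assay in transiently transfected HepG2. 24 h treatment; RNA isolated, RT-PCR, labelled fragments resolved by CE. DMSO baseline.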

Assay [8] can be described thus: ATG_NRF2_ARE_CIS: Attagene CIS-FACTORIAL HepG2 Assay for human Nuclear Factor Erythroid 2 Related Factor 2 (NFR2) response to Antioxidant Response Elements (ARE) (AID 2282992).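 On AC50: reporter mRNA level measured by RT-PCR and capillary electrophoresis fluorescence.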 Conditions: HepG2 Attagene ARE/NRF2 reporter, transcription factor activity; actives raise or lower the signal. In outline: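 Fluorescence intensity of reporter-specific cDNA fragments, separated by capillary electrophoresis, reflects mRNA induction in transfected HepG2 cells at 24 h. Activity is fitted bidirectionally, DMSO serving as baseline.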

A short description of assay [9]: ATG_Oct_MLP_CIS: Attagene CIS-FACTORIAL HepG2 Assay for human Octamer-Binding Transcription Factor (Oct) (AID 2282993). Conditions: HepG2 Attagene cis-factorial Oct reporter, mRNA; actives raise or lower the signal. The method in brief:
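HepG2 cells transiently transfected with cis-promoter-driven multiplexed reporter transcription units, dosed for 24 h. Reporter mRNA quantified by RT-PCR, fluorescent labelling, HpaI digestion and capillary electrophoresis; bidirectional fits versus DMSO baseline.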

The target of assay [10] is Cellular tumor antigen p53 (Homo sapiens) (UniProt P04637). The assay can be described thus: ATG_p53_CIS: Attagene CIS-FACTORIAL HepG2 Assay for human p53 Transcription Factor (AID 2282994). As to conditions: HepG2 p53 cis-element reporter, Attagene mRNA; actives raise or lower the signal. In outline:
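Transiently transfected HepG2 (multiple cis reporter transcription units); exposure 24 h; reporter RNA via RT-PCR, 6-FAM extension, 2 h HpaI digest at 37 C, CE detection; DMSO baseline.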

The target in assay [11] is Hepatocyte nuclear factor 4-alpha (Homo sapiens) (UniProt P41235). Nature of the assay: ATG_HNF4a_TRANS: Attagene TRANS-FACTORIAL HepG2 Assay for human Hepatocyte Nuclear Factor 4 alpha (HNF4a) (AID 2282982; active means hit-call score of the fitted dose curve at least 0.9, where 1 is the maximum). As to conditions: HepG2 HNF4a transactivation reporter, mRNA readout. The method in brief: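 Using HepG2 liver cells transfected with GAL4-UAS reporter units, chemical-induced mRNA increases were assessed after 24 hours. Fluorescent RT-PCR fragments were separated by capillary electrophoresis and compared with DMSO negative controls.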

A short description of assay [12]: ATG_M_06_TRANS: Attagene TRANS-FACTORIAL HepG2 Assay for M06 Transcription Factor (Internal Marker) (AID 2282983; active means hit-call score of the fitted dose curve at least 0.9, where 1 is the maximum;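 further: reporter transcript level by RT-PCR then capillary electrophoresis fluorescence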). Conditions: HepG2 Attagene TRANS M06 internal marker reporter. The method in brief:
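In this multiplexed HepG2 system, compounds are incubated 24 h with cells carrying GAL4-UAS reporter units. Reporter RNA is amplified and resolved by capillary electrophoresis, and induction is scored against DMSO.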

Assay [13] in a line: ATG_M_32_TRANS: Attagene TRANS-FACTORIAL HepG2 Assay for M32 Transcription Factor (Internal Marker) (AID 2282984; active means hit-call score of the fitted dose curve at least 0.9, where 1 is the maximum;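 further: transcript level of a background control reporter unit measured by RT-PCR and capillary electrophoresis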). As to conditions: HepG2 Attagene TRANS M32 internal marker reporter. In outline: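 Fluorescence-detected mRNA induction, HepG2 liver cells, 24 h after dosing. Multiple GAL4-UAS reporter units introduced by transient transfection; background-control endpoint analysed for gain of signal against DMSO.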

For assay [14], the target named is Nuclear receptor subfamily 4 group A member 2 (Homo sapiens) (UniProt P43354). The assay can be described thus: ATG_NURR1_TRANS: Attagene TRANS-FACTORIAL HepG2 Assay for human Nuclear Receptor Related Protein 1 (NURR1) (AID 2282985; active means hit-call score of the fitted dose curve at least 0.9, where 1 is the maximum). As to conditions: HepG2 Attagene TRANS reporter, mRNA readout. The method in brief: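 Chimeric NR-Gal4 proteins were expressed in human HepG2 cells bearing GAL4-UAS reporter units, and induced reporter mRNA was quantified 24 h post-dosing by RT-PCR and capillary electrophoresis.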

Assay [15] can be described thus: BSK_3C_TissueFactor: BioMAP Diversity Plus: 3C Assay for Tissue Factor Biomarker Activity (AID 2282997). Conditions: BioMAP 3C HUVEC, tissue factor biomarker readout; actives raise or lower the signal. In outline: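 Readout: Tissue Factor ELISA. Cells: human primary umbilical vein endothelium. Time: 24 h after dosing. Analysis: bidirectional fit, DMSO baseline.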

Assay [16] is described as follows: BSK_3C_uPAR: BioMAP Diversity Plus: 3C Assay for Urokinase-type plasminogen activator receptor (uPAR) Biomarker Activity (AID 2282998). As to conditions: BioMAP 3C HUVEC, uPAR biomarker ELISA; actives raise or lower the signal. In outline:
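Human umbilical vein endothelial primary cells were exposed to test chemical for 24 h. Cell-surface uPAR was then quantified by ELISA, and responses were fitted bidirectionally against DMSO as negative control and baseline.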
A general note: An ELISA detects its analyte on a solid surface through an enzyme-linked reagent.

Assay [17] addresses Oxysterols receptor LXR-alpha (Homo sapiens) (UniProt Q13133). The assay can be described thus: ATG_LXRa_TRANS: Attagene TRANS-FACTORIAL HepG2 Assay for human Liver X Receptor alpha (LXRa) (AID 2282980; active means hit-call score of the fitted dose curve at least 0.9, where 1 is the maximum). Conditions: HepG2 Attagene TRANS reporter, LXRa transactivation. In outline:
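HepG2 cells were transiently transfected with multiplexed reporter units driven by chimeric LXRa–GAL4 fusion proteins, then dosed for 24 h. Reporter mRNA was quantified by RT-PCR, fluorescent labelling and capillary electrophoresis; gain of signal fitted against DMSO baseline.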

Assay [18] in a line: BSK_3C_VCAM1: BioMAP Diversity Plus: 3C Assay for Vascular cell adhesion molecule 1 (VCAM1) Biomarker Activity (AID 2282999). As to conditions: BioMAP 3C HUVEC, VCAM1 ELISA, cytokine-stimulated; actives raise or lower the signal. The method in brief: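 Vascular primary endothelium (human umbilical vein) was exposed to chemicals and assayed 24 h later. VCAM-1 levels came from ELISA, with DMSO serving as baseline for bidirectional fitting.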

Records with an inconclusive call do not appear. Activity calls are given as the source filed them. How the source made its calls, unless noted: active means hit-call score of the fitted dose curve at least 0.9, where 1 is the maximum; inactive means score below 0.9.

Sequence of Nuclear receptor subfamily 4 group A member 2 (Homo sapiens) (P43354 whole entry, looked up, the tested form may be a part): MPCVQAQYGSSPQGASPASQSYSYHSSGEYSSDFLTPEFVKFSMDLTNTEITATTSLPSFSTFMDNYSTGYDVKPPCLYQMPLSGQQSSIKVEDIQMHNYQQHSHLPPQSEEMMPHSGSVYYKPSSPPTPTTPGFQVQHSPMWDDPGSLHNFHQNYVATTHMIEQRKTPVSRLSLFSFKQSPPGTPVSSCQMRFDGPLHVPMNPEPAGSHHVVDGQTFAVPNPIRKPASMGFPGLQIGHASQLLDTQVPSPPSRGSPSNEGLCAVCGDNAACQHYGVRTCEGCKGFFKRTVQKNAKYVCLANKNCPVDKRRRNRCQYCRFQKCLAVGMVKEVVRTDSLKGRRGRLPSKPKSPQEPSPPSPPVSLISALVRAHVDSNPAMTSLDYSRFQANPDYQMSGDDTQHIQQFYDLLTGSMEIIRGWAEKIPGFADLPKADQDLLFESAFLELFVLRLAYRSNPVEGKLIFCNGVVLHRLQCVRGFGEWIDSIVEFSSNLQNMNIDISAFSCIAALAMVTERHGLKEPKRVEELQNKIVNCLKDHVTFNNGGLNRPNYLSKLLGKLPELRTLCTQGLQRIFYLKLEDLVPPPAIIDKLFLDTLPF
Sequence of Transcriptional activator Myb (Homo sapiens) (P10242 whole entry, looked up): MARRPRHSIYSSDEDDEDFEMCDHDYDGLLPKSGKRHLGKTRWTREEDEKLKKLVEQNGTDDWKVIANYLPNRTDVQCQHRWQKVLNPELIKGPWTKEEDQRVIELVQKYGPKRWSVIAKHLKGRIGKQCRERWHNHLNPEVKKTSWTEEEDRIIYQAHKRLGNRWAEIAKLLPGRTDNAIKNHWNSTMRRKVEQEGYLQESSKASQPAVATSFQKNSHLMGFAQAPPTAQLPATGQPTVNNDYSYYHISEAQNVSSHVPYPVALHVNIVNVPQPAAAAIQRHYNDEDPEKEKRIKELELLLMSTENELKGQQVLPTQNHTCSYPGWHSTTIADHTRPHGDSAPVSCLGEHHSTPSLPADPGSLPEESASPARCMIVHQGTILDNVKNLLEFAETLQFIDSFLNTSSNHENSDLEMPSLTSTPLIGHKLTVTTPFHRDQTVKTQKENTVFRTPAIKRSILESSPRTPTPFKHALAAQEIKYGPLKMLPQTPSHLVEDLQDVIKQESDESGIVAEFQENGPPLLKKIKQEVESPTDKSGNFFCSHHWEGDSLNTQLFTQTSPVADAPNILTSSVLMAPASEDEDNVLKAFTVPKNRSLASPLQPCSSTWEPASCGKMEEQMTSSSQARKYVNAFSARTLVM
Sequence of Glucocorticoid receptor (Homo sapiens) (P04150 whole entry, looked up): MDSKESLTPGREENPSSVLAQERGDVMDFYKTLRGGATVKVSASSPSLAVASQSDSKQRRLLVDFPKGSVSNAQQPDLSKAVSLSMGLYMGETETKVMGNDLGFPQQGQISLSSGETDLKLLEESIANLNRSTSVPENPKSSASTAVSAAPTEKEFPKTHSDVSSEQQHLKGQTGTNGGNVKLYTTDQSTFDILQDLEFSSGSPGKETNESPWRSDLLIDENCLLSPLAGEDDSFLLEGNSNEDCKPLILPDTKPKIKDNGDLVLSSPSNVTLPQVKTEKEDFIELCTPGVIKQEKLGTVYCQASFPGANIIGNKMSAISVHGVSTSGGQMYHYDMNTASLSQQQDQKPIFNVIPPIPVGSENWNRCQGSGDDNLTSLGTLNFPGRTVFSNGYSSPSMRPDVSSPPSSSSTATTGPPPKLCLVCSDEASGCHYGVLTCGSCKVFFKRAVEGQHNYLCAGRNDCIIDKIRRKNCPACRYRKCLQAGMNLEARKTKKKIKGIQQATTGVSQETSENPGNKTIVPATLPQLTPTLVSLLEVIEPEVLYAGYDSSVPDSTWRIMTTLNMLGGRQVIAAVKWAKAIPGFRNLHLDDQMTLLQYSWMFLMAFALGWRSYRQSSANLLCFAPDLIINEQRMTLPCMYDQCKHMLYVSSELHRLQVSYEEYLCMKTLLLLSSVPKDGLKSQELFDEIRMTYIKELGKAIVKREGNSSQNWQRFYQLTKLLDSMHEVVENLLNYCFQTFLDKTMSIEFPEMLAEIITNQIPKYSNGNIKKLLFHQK
Sequence of Myc proto-oncogene protein (Homo sapiens) (P01106 whole entry, looked up): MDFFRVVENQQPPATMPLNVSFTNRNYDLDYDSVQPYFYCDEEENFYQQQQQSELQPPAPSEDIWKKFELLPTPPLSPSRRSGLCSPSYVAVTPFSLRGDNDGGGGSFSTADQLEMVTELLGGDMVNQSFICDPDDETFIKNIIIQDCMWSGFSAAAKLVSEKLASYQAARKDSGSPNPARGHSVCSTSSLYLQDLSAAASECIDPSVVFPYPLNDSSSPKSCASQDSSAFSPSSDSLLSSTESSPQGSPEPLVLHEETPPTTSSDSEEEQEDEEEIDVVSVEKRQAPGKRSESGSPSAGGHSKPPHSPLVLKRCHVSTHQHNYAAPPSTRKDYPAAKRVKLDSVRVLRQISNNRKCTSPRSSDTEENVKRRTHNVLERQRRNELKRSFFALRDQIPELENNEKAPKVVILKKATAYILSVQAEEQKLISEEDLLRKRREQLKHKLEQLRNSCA
Sequence of Hepatocyte nuclear factor 4-alpha (Homo sapiens) (P41235 whole entry, looked up, the tested form may be a part): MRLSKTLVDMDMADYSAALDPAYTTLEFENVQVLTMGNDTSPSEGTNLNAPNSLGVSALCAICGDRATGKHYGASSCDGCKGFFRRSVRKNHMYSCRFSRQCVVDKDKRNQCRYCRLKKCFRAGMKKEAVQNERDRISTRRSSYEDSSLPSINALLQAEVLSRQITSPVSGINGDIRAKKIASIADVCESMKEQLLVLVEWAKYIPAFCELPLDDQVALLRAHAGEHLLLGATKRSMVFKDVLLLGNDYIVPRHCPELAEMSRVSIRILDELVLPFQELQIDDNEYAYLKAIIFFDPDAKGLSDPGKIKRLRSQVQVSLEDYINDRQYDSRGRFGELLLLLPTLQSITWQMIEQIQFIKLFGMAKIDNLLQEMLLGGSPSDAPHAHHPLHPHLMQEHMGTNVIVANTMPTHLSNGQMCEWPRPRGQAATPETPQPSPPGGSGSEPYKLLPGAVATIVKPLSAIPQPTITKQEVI
Sequence of Nuclear respiratory factor 1 (Homo sapiens) (Q16656 whole entry, looked up): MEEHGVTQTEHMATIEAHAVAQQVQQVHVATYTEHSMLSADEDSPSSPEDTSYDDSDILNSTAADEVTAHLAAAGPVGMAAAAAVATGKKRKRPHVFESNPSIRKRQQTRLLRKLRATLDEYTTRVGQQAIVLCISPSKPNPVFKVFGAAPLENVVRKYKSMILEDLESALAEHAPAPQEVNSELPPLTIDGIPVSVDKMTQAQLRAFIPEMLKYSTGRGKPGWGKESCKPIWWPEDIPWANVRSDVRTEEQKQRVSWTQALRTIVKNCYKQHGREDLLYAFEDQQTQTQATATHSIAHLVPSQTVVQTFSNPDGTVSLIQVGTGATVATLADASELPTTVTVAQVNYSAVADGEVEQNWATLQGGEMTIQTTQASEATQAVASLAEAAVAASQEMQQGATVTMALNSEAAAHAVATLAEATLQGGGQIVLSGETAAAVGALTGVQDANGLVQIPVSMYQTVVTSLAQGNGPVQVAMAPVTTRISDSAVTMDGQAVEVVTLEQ
Sequence of Oxysterols receptor LXR-alpha (Homo sapiens) (Q13133 whole entry, looked up, the tested form may be a part): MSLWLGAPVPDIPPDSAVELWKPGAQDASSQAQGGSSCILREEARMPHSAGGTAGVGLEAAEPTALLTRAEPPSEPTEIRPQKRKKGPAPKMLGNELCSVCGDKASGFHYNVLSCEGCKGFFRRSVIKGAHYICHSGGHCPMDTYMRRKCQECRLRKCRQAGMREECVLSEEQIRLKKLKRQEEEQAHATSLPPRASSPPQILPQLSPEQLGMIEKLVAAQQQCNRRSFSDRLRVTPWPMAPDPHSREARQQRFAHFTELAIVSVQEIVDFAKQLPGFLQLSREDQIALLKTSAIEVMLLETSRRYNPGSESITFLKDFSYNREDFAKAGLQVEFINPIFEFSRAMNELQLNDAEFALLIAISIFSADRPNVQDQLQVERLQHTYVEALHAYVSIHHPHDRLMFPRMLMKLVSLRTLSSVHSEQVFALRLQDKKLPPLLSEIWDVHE
Sequence of Oxysterols receptor LXR-beta (Homo sapiens) (P55055 whole entry, looked up, the tested form may be a part): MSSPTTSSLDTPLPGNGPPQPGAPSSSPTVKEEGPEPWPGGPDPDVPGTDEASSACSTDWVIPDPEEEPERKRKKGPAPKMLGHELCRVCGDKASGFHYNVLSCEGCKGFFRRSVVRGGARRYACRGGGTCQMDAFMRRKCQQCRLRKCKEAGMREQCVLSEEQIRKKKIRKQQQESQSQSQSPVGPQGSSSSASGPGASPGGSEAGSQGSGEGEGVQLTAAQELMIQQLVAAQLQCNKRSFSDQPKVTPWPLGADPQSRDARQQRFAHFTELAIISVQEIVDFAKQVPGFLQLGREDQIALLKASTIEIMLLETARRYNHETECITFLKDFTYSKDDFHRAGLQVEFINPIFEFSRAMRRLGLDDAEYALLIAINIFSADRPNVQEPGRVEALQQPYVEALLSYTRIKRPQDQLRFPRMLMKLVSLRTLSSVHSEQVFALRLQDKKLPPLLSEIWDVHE
Sequence of Cellular tumor antigen p53 (Homo sapiens) (P04637 whole entry, looked up): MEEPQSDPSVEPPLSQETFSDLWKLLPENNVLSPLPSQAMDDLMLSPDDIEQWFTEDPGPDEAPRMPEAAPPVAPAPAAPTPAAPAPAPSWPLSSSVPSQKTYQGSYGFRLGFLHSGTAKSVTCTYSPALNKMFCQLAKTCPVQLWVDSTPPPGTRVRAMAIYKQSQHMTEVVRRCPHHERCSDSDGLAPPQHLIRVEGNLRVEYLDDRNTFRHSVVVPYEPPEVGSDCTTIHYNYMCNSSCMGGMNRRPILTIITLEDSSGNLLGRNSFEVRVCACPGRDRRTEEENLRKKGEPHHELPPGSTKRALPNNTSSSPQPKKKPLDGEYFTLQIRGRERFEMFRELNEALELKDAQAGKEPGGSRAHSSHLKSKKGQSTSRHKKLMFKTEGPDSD

On to `CC(=O)OC1CCCCC1C(C)(C)C` (stereo not drawn), for which the compound was called inactive in assay [1], in assay [2], in assay [3], in assay [4], in [5] and in [6]. The compound was called inactive in assay [7], in assay [8], in assay [9] and in [10].

On to `CC(=O)OC(C)c1ccccc1` (stereo not drawn), for which the outcome in assay [1], in assay [2], in assay [11], in [12], in assay [13] and in assay [14] was inactive. The outcome in assay [3], in assay [4], in assay [5], in assay [6], in assay [7] and in assay [8] was inactive. For the same compound, the call in assay [9] and in [10] was inactive.

On to `c1ccc2c(c1)[nH]c1ccccc12`, for which the outcome in [1], in assay [2], in [11], in assay [13], in assay [14] and in [3] was inactive. The compound was classed as inactive in assay [4], in assay [5], in assay [6], in assay [8], in assay [9] and in [10]. The outcome in assay [15] and in [16] was inactive.

In the case of `Oc1ccccc1Cc1ccccc1O`, the compound was called inactive in assay [1], in [17], in assay [12], in assay [13], in assay [3] and in assay [4]. Besides, the call in assay [5], in assay [6], in assay [7], in assay [15], in assay [16] and in assay [18] was inactive. In addition, the AC50 in assay [8] is 40.7 µM (active); in assay [9], 134 µM (active); in [10], 100 µM (active).

As for `O=C(C=Cc1ccccc1)OCCc1ccccc1`, the result in [1], in [17], in [3], in assay [4], in [5] and in assay [6] was inactive. Also, the compound was classed as inactive in assay [7], in assay [9] and in assay [10]. The concentration at half-maximal activity (AC50) in assay [8] was 20.4 µM (active).

`CC(=O)OCC=C(C)C`: the compound was called inactive in [1], in assay [17], in assay [11], in [13], in [3] and in [4]. Also, the call in [5], in assay [6], in assay [7], in assay [8], in assay [9] and in [10] was inactive.

Consider `C=CCOC(=O)c1ccc(C(=O)OCC=C)c(C(=O)OCC=C)c1`, for which the compound was called inactive in [1], in [17], in assay [3], in [4], in assay [5] and in assay [6]. In assay [7], the compound was called inactive. In addition, the concentration at half-maximal activity (AC50) in assay [8] was 36.1 µM (active).

With `O=C(O)c1ccc2c(c1)C(=O)OC2=O`, the compound was classed as inactive in [1], in assay [17], in assay [13], in assay [14], in [3] and in assay [4]. Besides, the result in assay [5], in assay [6], in [8], in assay [9] and in [10] was inactive.

As for `CCCC(CC)c1ccccc1` (stereo not drawn), the call in assay [1], in assay [17], in [3], in [6], in [9] and in assay [10] was inactive. In addition, the AC50 in [4] was 158 µM (active); in assay [5], 181 µM (active); in [8], 165 µM (active).

As to `Clc1cc(Cl)c(Cl)c(Cl)c1Cl`, the call in [1], in assay [2], in assay [11], in assay [13], in [14] and in [3] was inactive. Also, the call in assay [4], in assay [5], in assay [6], in assay [8], in assay [9] and in assay [10] was inactive. Further, the result in assay [16] and in [18] was inactive. Besides, the AC50 in assay [15] is 3.97 µM (active).

As a reminder, the AC50 is the concentration giving half of the maximal activity seen.

(Values after PubChem BioAssay (EPA / NIEHS).)
